Rows were chosen to be rich in hits. Some 3.4% of all compounds tested hit in one or more screens of this group.
PKM2 act: qHTS Assay for Activators of Human Muscle isoform 2 Pyruvate Kinase; Pyruvate kinase PKM (Homo sapiens), P14618; purified PKM2, Kinase-Glo ATP luminescence, activation; response scale: 0% is enzyme alone, no compound; Potency, µM (doses to about 57.5 µM), inactives show at the highest dose activation, hits mostly activators; 260,000 compounds, 0.34% hits; further: on the % scale 0 is the no-effect control and ±100 the full control effect; nearly all actives have a fitted effect of over 55% in size
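Kinase-Glo luminescence reports ATP generated from ADP (0.1 mM) and PEP (0.5 mM) by purified hPK-M2 after 1 h at room temperature, pH 7.2 imidazole buffer; intermediate enzyme activity allows detecting inhibitors and activators.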
Mito fusion yeast: qHTS Assay for Small Molecule Inhibitors of Mitochondrial Division or Activators of Mitochondrial Fusion. S. cerevisiae fusion-defective mutant growth rescue, CellTiterGlo 48 h. Potency, µM (doses to about 46.1 µM), without a hit: top-dose growth rescue (activation), most hits filed as activators. 320,000 compounds, 0.23% hits; further: % of control where 0% means no effect; nearly all actives have a fitted effect of over 45% in size
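Read-out: ATP-based luminescence (CellTiterGlo, 10 min ambient) reporting growth of fusion-defective ts yeast after 48 hours at 37C on glycerol/ethanol YPEG medium in the presence of compound.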
PLK1 PBD inh: qHTS for Inhibitors of PLK1-PDB (polo-like kinase 1 - polo-box domain): Primary Screen. Serine/threonine-protein kinase PLK1 (Homo sapiens), P53350. Plk1 PBD binding of FITC phosphopeptide, fluorescence polarization. Potency, µM, without a hit: max response, negative = inhibition, most hits filed as inhibitors. 360,000 compounds, 2.8% hits; further: series mostly up to about 57 µM; on the % scale 0 is the no-effect control and ±100 the full control effect; nearly all actives have a fitted effect of over 65% in size
GLS inh: qHTS for Inhibitors of Glutaminase (GLS); Glutaminase kidney isoform, mitochondrial (Homo sapiens), O94925; Potency, µM (highest dose often 45.5 µM), for inactives: at the highest dose activity change, negative = inhibition, most hits filed as inhibitors; GLS enzymatic activity, qHTS titration; 410,000 compounds, 0.21% hits; AID 624170, 2012; further: on the % scale 0 is the no-effect control and ±100 the full control effect
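hKGA in 45 mM KH2PO4 (pH 8.2), 0.02% Tween-20 with compound, then 1mM L-Glutamine (stock as added) plus glutamate oxidase/HRP/Amplex red coupling mix. Fluorescence read initially and after 30 min at RT; signal change reflects glutamate formation.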
GCN5L2 inh: qHTS Assay for Inhibitors of GCN5L2. GCN5L2 HAT assay, ThioGlo1 CoA-SH fluorescence. Potency, µM (highest dose often 58.9 µM), for the others: at the top dose activity change, negative = inhibition, usual class: inhibitors. 390,000 compounds, 0.21% hits. AID 504327, 2011; further: on the % scale 0 is the no-effect control and ±100 the full control effect
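Enzyme at 20nM final was mixed with library compounds for 15 min at room temperature. Peptide H3(1-25) at 75uM, acetyl-CoA at 70uM and ThioGlo1 at 50uM were then added. Plates were read immediately and after 20 min (Ex340nm/Em540nm).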
VDR inhibitor: Inhibitors of the vitamin D receptor (VDR): qHTS | VDR-SRC2-3 peptide fluorescence polarization, 2 h | Potency, µM, for the others: max response, negative = inhibition, usual class: inhibitors | 400,000 compounds, 0.93% hits | AID 504847, 2011; further: on the % scale 0 is the no-effect control and ±100 the full control effect
Target sequence (P11473 whole entry, looked up): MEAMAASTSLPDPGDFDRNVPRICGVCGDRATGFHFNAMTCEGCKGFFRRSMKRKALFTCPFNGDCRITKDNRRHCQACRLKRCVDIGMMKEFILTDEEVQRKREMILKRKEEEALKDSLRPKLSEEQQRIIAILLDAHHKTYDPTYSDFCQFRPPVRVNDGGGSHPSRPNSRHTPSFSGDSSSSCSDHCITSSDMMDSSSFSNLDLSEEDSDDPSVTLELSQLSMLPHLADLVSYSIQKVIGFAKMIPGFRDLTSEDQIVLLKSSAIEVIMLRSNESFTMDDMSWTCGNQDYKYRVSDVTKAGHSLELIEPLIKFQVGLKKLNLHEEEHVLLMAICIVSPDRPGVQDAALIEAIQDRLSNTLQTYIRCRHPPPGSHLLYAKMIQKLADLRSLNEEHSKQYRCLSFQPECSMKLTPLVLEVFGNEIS
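FP read-out; VDR + SRC2-3 coactivator peptide; 23 nl compound by pintool; 2 h RT incubation; reagents held at 4 deg C, protected from light.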
TbPYK inh: qHTS of Trypanosoma Brucei Inhibitors: Confirmatory Assay for Cherry-picked Compounds; shares compounds with PLK1 PBD inh; recombinant TbPYK, Kinase-Glo ATP luminescence; Potency, µM (highest dose often 76.9 µM), for inactives: at the top dose activity change, negative = inhibition, actives largely listed as inhibitors; AID 720569, 2013; 890 compounds, 67% hits; further: on the % scale 0 is the no-effect control and ±100 the full control effect; nearly all actives have a fitted effect of over 70% in size
TbPYK ADP-Glo: qHTS of Trypanosoma Brucei Inhibitors: Orthogonal Assay for Cherry-picked Compounds; Potency, µM (highest dose often 76.9 µM), for inactives: at the highest dose activity change, negative = inhibition, most hits filed as inhibitors; 890 compounds, 62% hits; AID 720584, 2013; shares compounds with PLK1 PBD inh; recombinant TbPYK, ADP-Glo luminescence, 60 min; further: on the % scale 0 is the no-effect control and ±100 the full control effect; nearly all actives have a fitted effect of over 75% in size
Starred values were filed as active, the others as inactive; [ ] = remark or other dose. The call rests on the fitted dose curve; in most records, active means well fitted curve in the direction sought with a large enough effect; inconclusive means small, poorly fitted or top-dose-only effect, or another doubt; inactive means no such curve, though single readings can be large; an effect the other way counts as inactive or inconclusive. Potency means the concentration at half of the fitted maximal effect.

How did O=c1ccn(C2CCCO2)c(=O)[nH]1 (stereo not given) do in these assays?
PLK1 PBD inh: -4%; GLS inh: -8%; VDR inhibitor: -29%

What do the screens show for `COc1cccc(Nc2nc3cc(C)ccc3nc2NS(=O)(=O)c2ccc(Cl)cc2)c1`?
GLS inh: 5%; GCN5L2 inh: -12%; VDR inhibitor: 4%

Results for Oc1ccc(Cc2ccccc2)c2cccnc12 ?
PLK1 PBD inh: -14%; GLS inh: inconclusive; VDR inhibitor: 2%

Results for CCC(=O)OCC(=O)C1(OC(=O)CC)C(C)CC2C3CCC4=CC(=O)C=CC4(C)C3(Cl)C(O)CC21C (stereo not given) ?
GLS inh: 1%; GCN5L2 inh: -16%; VDR inhibitor: 1%

What do the screens show for `CC1=C(C#N)C(=O)NC(=O)/C1=C/c1ccc(-c2ccc(S(N)(=O)=O)cc2)o1`?
PKM2 act: 2%; Mito fusion yeast: 1%; PLK1 PBD inh: 9.5µM*; GLS inh: 15%; GCN5L2 inh: -20%; VDR inhibitor: 25µM*; TbPYK inh: -17%; TbPYK ADP-Glo: -22%

How did CC(Oc1ccccc1Cl)C(=O)Nc1ccc(S(=O)(=O)N2CCN(C)CC2)cc1 (stereo not given) do in these assays?
PLK1 PBD inh: 19µM*; GLS inh: -8%; VDR inhibitor: inconclusive; TbPYK inh: inconclusive; TbPYK ADP-Glo: inconclusive

What do the screens show for `Cc1ccc2nc(-c3ccccn3)c(N)n2c1`?
PLK1 PBD inh: -1%; GLS inh: 14%; TbPYK inh: 28µM*; TbPYK ADP-Glo: 11%

What do the screens show for `O=C(O)CNS(=O)(=O)c1ccc2c3c(cccc13)C(=O)N2`?
PKM2 act: 0%[11.5 µM]; Mito fusion yeast: 4%; PLK1 PBD inh: -10%; GLS inh: -8%; GCN5L2 inh: inconclusive; VDR inhibitor: -20%

How did O=C(CSc1nnc(-c2ccco2)c(-c2ccco2)n1)c1ccccc1 do in these assays?
PKM2 act: -1%; Mito fusion yeast: 7%; PLK1 PBD inh: 17µM*; GLS inh: -17%; GCN5L2 inh: 1%; VDR inhibitor: inconclusive; TbPYK inh: 14µM*; TbPYK ADP-Glo: 20µM*

Results for CCS(=O)(=O)CCSc1nc(C)cc(C)c1C#N ?
PKM2 act: 8%; Mito fusion yeast: 1%; PLK1 PBD inh: -16%; GLS inh: -1%; GCN5L2 inh: -6%; VDR inhibitor: 4%

High-throughput results: PubChem, National Center for Advancing Translational Sciences (NCATS)
